Results as given in PubChem BioAssay AID1159580 (chemical genetic matrix, 2015).
Out of some 5,500 compounds screened, about 2,000 (36%) were called active. Another 18% or so got no clear call; they are omitted. The list shows a part of the results. A number with no mark means an inactive call. Cut-off read from the data, not from the text of the source: active = normalized growth mostly below about 0.91 (no sharp cut-off); inconclusive = no clear call, values can overlap the other calls; inactive = mostly above about 0.92.

Assay: chemical genetic growth profiling, strain panel (AID 1159580);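 note: tested at 20 µM; growth read once vehicle control cultures reached saturation at 30 °C; 1 = growth at the plate median or of vehicle wells; lower values mean less growth of the strain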
Details: S. cerevisiae deletion strains, growth OD
[1] = locus YAL040C, strain CLN3, active compounds read low
[2] = locus YCL061C, strain MRC1 (second series), active compounds read low
[3] = locus YDR363W, strain ESC2, active compounds read low
[4] = locus YER002W, strain NOP16, active compounds read low
[5] = locus YNL153C, strain GIM3, active compounds read low
[6] = locus YNL175C, strain NOP13, active compounds read low
[7] = locus YNL197C, strain WHI3, active compounds read low
[8] = locus YNL224C, strain SQS1, active compounds read low
[9] = locus YOR083W, strain WHI5 (second series), active compounds read low

| SMILES | normalized growth (locus YAL013W, strain DEP1, active compounds read low) | normalized growth [1] | normalized growth [2] | normalized growth [3] | normalized growth [4] | normalized growth (locus YMR307W, strain GAS1, active compounds read low) | normalized growth (locus YNL128W, strain TEP1, active compounds read low) | normalized growth [5] | normalized growth [6] | normalized growth [7] | normalized growth [8] | normalized growth [9] | normalized growth (locus YGR078C, strain PAC10, active compounds read low) | normalized growth (locus YJR075W, strain HOC1, active compounds read low) |
| --- | --- | --- | --- | --- | --- | --- | --- | --- | --- | --- | --- | --- | --- | --- |
| N[C@@H](Cc1cnc[nH]1)C(=O)O | 0.963 | 0.939 | 0.987 | 0.979 | 0.991 | 0.986 | 0.978 | 1.01 | 0.989 | 0.988 | 0.996 | 1.03 | – | – |
| O=Nc1c(-c2c(O)[nH]c3ccccc23)[nH]c2ccccc12 | – | 0.529 (active) | 0.997 | 0.976 | 0.587 (active) | – | – | 1 | 0.676 (active) | 0.869 (active) | 0.951 | 0.46 (active) | 0.985 | 1.01 |
